This is one part of a sample in which hits are shown more often than they occur.
Giardia FBPA inh: inhibitors of Giardia lamblia fructose-1,6-bisphosphate aldolase; purified Giardia FBPA; A8B2U2; AID 2451; actives 0.71% (n = 290,000); Potency, µM (series often up to 59.6 µM), actives largely listed as inhibitors; note: nearly all actives have a fitted effect of over 55% in size
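Giardia FBPA (40 nM reagent) was preincubated 10 min at RT with compound (up to 57.5 uM final), then substrate plus GAPDH/TPI/NAD/arsenate coupling system with diaphorase/resazurin was added; resorufin fluorescence (525/598 nm) was read after 20 min.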
Shiga toxin inh: blocks Shiga toxin action in Vero cells; Vero cells, Shiga toxin protein synthesis inhibition reporter; inhibition, % at 38.7 µM; actives 9.2% (n = 290,000); AID 2315; in the data active = inhibition mostly above about 28%, no sharp cut-off; inactive = mostly below about 43%
RE007 growth inh: less growth of the S. pombe RE007 Vpr strain; S. pombe RE007 Vpr strain, BacTiter-Glo ATP luminescence, 24 h; Potency, µM (titrated, usually from 92.2 µM), usual class: inhibitors; actives 0.21% (n = 360,000); active = well fitted falling curve with a large enough effect; inconclusive = small, poorly fitted or top-dose-only effect; inactive = no such curve, though single readings can be large or run the other way; note: nearly all actives have a fitted effect of over 50% in size
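Fission yeast strain RE007, carrying one chromosomally integrated HIV-1 vpr copy, was seeded at OD 0.01 in PMG+AL medium with 23 nL pinned compound. After 24 h at 30 °C and 99% humidity, viability was read by BacTiter-Glo luminescence.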
Tb PYK inh: blocks Trypanosoma brucei pyruvate kinase | TbPYK enzyme, Kinase-Glo Plus ATP luminescence, 45 min | Potency, µM (series often up to 76.8 µM), hits mostly inhibitors | actives 0.12% (n = 410,000) | AID 624173; note: nearly all actives have a fitted effect of over 50% in size
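In this concentration-response screen, enzyme-free wells defined baseline while DMSO plates tracked drift. Each reaction combined TbPYK, substrate, compound and 130 uM ADP for 45 min at room temperature. Kinase-Glo Plus luminescence gave the signal.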
LmPK inh: inhibitors of Leishmania mexicana pyruvate kinase; actives 0.37% (n = 290,000); Potency, µM (top dose mostly 57.5 µM), most hits filed as inhibitors; Q27686; purified LmPK, Kinase-Glo ATP luminescence, 1 h
Target sequence (Q27686 whole entry, looked up): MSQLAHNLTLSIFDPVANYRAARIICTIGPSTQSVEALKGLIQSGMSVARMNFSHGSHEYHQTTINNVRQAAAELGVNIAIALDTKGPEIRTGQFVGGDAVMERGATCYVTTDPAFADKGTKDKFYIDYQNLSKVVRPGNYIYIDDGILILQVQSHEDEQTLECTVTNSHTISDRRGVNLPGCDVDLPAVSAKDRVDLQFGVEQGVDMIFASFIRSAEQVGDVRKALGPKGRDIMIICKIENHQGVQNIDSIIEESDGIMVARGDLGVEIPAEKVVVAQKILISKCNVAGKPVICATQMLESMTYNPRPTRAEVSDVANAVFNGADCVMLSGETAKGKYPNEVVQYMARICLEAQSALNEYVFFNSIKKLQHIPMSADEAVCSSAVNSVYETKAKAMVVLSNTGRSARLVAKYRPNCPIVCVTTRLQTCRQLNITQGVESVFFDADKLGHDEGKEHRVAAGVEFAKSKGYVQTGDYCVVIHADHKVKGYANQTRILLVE
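Pyruvate kinase activity monitored as ATP production (luciferase luminescence). Conditions: 0.1 nM enzyme, 0.5 mM PEP, 0.1 mM ADP, 1 h, RT; normalized against uninhibited and no-enzyme wells.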
CHX counter: counter-screen for Shiga toxin inhibitors: cycloheximide protein synthesis inhibition; cell reporter, cycloheximide protein synthesis inhibition counterscreen; max response, %; actives 12% (n = 300,000); AID 2314; in the data active = max response mostly above about 13%, no sharp cut-off; inactive = mostly below about 14%; note: read at 38.3 µM for the half of the compounds with a filed dose
Hits are given with their value; i = inactive; ? = inconclusive; nt = no result given; + = active, no number. Unless noted, calls come from the whole dose curve; as a rule, active = well fitted curve in the direction sought with a large enough effect; inconclusive = small, poorly fitted or top-dose-only effect, or another doubt; inactive = no such curve, though single readings can be large; an effect the other way counts as inactive or inconclusive.

SMILES	Giardia FBPA inh	Shiga toxin inh	RE007 growth inh	Tb PYK inh	LmPK inh	CHX counter
Cc1ccc(NC(=O)COC(=O)C2CC2)cc1Cl	nt	nt	i	i	nt	nt
COC(=O)[C@]12CCCCC=C1N(Cc1cccc3ccccc13)C(=O)[C@H](CC(=O)NCCC(C)C)C2	nt	nt	i	i	nt	nt
Cc1cccc(C)c1NC(=O)CSc1nccn1C	nt	nt	nt	i	nt	nt
Cc1ccc(NC(=O)COC(=O)C2CC2(Cl)Cl)cc1C (stereo unspecified)	i	i	i	i	i	31.1
CN(c1ccccc1)c1nc(N)c([N+](=O)[O-])c(N2CCCC2)n1	i	80.9	i	i	i	36.9
CC1CC(C)CN(c2nc(N(C)c3ccccc3)nc(N)c2[N+](=O)[O-])C1 (stereo unspecified)	i	i	i	i	i	i
Cc1ccc(-c2nnc(N(C)C(=O)c3ccccn3)s2)cn1	i	i	i	i	i	13
CC(=O)c1sc2nc(-c3cccs3)ccc2c1N	i	101	i	i	i	46
O=C(NCCc1ccc(Cl)cc1)c1ccc2c(c1)OCCO2	i	nt	i	i	i	41.8
O=C(c1ccc2c(c1)N(Cc1c(F)cccc1Cl)C(=O)c1ccccc1S2)N1CCOCC1	nt	nt	nt	i	nt	nt
O=C1NC(=O)N(Cc2ccco2)C(=O)/C1=C/C=C/c1ccco1	i	i	i	i	i	i
O=C1C=CC(=Nc2ccc(F)cc2)O1	nt	nt	5.01µM	?	nt	nt
CCCNC(=O)OCCC12CC3CC(CC(C3)C1)C2	i	25.1	i	i	i	59.4
O=C(O)CC1=C(Nc2ccccc2)C(=O)N(c2ccccc2)C1c1ccc(Br)cc1 (stereo unspecified)	i	79	i	i	i	25
Cc1nc(N2CCC3(CC2)OCCO3)c2nnn(Cc3ccccc3F)c2n1	i	57	i	i	i	43
Cc1cc(OCC(=O)O/N=C(\N)c2ccccc2)ccc1Br	i	+	i	i	i	33.2
Nc1ccc(NC(=O)NC2CCCCC2)cc1	i	61	i	i	i	38
COC(=O)[C@H](COC(C)(C)C)NC(=O)O[C@@H]1C(=O)c2cc(Br)ccc2O[C@H]1c1ccc2c(c1)OCO2	i	nt	nt	nt	nt	nt
O=C(Nc1ccc(F)c(Cl)c1)c1ccccc1NC(=O)C1CCCCC1C(=O)O (stereo unspecified)	nt	nt	i	i	nt	nt
CC(=O)c1cnc(-c2ccccn2)s1	i	i	i	i	i	34
O=C(Nc1cnc2ccccn2c1=O)c1ccc(Cl)cc1	i	113	i	i	i	33
Cc1nc2c(N)nn(C)c2nc1C	nt	nt	i	i	nt	nt
Cc1ccc(NC(=O)c2c(C)oc3ccc(O)c(CN4CCN(Cc5ccccc5)CC4)c23)cc1	nt	nt	nt	i	nt	nt
Cc1ccc(C2=Nc3ccccc3N=C(c3ccco3)C2)c(O)c1	nt	i	i	i	i	i
O=CN1CCN(C(=O)c2cc3cc(Cl)ccc3[nH]2)CC1	i	nt	i	i	i	i
SMILES	Giardia FBPA inh	Shiga toxin inh	RE007 growth inh	Tb PYK inh	LmPK inh	CHX counter
CCc1ccc(N2CCn3c2nc2c3c(=O)n(Cc3cccc(C)c3)c(=O)n2C)cc1	nt	nt	nt	i	nt	nt
O=C(c1ccccc1)c1ccc(C(=O)N2CCN(c3ccccc3O)CC2)cc1	nt	nt	i	i	nt	nt
Cc1ccc(-n2nc3ccc(N)cc3n2)c(C)c1	i	nt	?	i	i	17
O=C(NNC(=O)c1ccc2c(c1)OCO2)NC12CC3CC(CC(C3)C1)C2	i	i	i	i	i	i
CN(CCCN1CCOCC1)C(=O)c1cc(COc2ccc(F)cc2F)on1	nt	i	i	i	i	i
CCN1CCN(c2nc(Nc3ccccc3F)nc(N)c2[N+](=O)[O-])CC1	i	i	i	i	i	i
O=C(NC(=S)NC1CCCC1)c1ccccc1	nt	67	i	i	i	43
COc1ccc2oc(C(=O)NC3CCCCC3)c(C)c2c1	nt	114	i	i	i	47
Cc1cccc(CN2C(=O)c3ccccc3S(=O)(=O)c3ccc(C(=O)N4CCN(c5cc(C)ccc5C)CC4)cc32)c1	nt	nt	nt	i	nt	nt
Cc1ccc(S(=O)(=O)Nc2ccccc2C(=O)N2CCCCC2C)c(C)c1NS(C)(=O)=O (stereo unspecified)	i	i	i	i	i	i
Cn1c(=O)c2c(SCC(=O)Nc3ccccc3C(F)(F)F)nc(C3CCCC3)nc2n(C)c1=O	nt	nt	nt	i	nt	nt
COc1ccc(C(=O)Nc2cccc(/C=C(\CCC(=O)O)c3nc4ccccc4s3)c2)cc1	i	59	i	i	i	17
COc1cccc(CN(C)C(=O)C(Cc2ccccc2)NC(=O)c2ccccc2)c1OC (stereo unspecified)	nt	nt	i	i	nt	nt

Bioassay records from PubChem BioAssay.
